A selection: hits, their analogues and other compounds. The true share with any hit is near 3.5%.
GPR151 ag: human GPR151 activation | PathHunter beta-arrestin GPR151 cells, luminescence | Q8TDV0 | activation, % at 11.2 µM | hit rate 1% among 650,000 | AID 1508602; in the data active = activation above about 4.9%;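 also: 0% = median of compound wells and 100% = cells with positive control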
MITF inh: blocks human microphthalmia-associated transcription factor; O75030; AlphaScreen MITF homodimerization, bead proximity signal; inhibition, % at 2.6 µM; hit rate 0.91% among 650,000; AID 1259374; in the data active = inhibition above about 50%;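 also: 0% = vehicle wells with protein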
Target sequence (O75030 whole entry, looked up): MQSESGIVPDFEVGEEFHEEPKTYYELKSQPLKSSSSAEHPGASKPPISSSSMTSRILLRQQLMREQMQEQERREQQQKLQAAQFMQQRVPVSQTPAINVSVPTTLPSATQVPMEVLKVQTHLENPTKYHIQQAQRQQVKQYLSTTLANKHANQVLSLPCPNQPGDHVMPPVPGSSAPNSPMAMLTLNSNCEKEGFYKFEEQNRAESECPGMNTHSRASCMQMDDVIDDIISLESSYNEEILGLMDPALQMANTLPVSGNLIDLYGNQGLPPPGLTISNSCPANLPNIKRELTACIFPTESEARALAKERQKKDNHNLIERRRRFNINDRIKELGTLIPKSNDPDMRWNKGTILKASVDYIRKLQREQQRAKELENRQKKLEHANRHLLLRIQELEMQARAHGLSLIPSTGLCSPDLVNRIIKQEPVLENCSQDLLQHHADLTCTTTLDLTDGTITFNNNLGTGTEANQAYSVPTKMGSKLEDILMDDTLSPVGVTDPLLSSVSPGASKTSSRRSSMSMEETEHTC
FBW7 activator: human FBW7 E3 ligase activation, primary screen | Q969H0 | AID 1259310 | hit rate 0.13% among 650,000 | AlphaScreen FBW7–phospho-cyclin E peptide binding, activator screen | normalized activity (activation), % at 26.1 µM; in the data active = normalized activity above about 1.9%;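 also: purified mutant Fbw7 with reduced substrate affinity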
TEAD-YAP inh: TEAD-YAP interaction inhibition. HEK-TIYL cells, TEAD-Gal4/YAP UAS-luciferase luminescence. inhibition, % at 9.12 µM. hit rate 1.4% among 640,000; in the data active = inhibition above about 32%;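 also: 0% = median of test compound wells and 100% = reference inhibitor wells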
GPR151 confirm: human GPR151 activation, confirmation screen. shares compounds with GPR151 ag. GPR151 PathHunter beta-arrestin cells, luminescence, 90 min; % of EA-reagent control over plate median. activation, % at 11.2 µM. 6,700 tested, under 10 active;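 active = mean percent activation across replicates above the confirmation screen cutoff of 4.91%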
GPR119 counter: activates human GPR119 in a GPR151 counter-screen; shares compounds with GPR151 ag; GPR119 PathHunter beta-arrestin cells, luminescence, 90 min; 0 = compound-well median, 100 = enzyme-acceptor control; activation, % at 11.2 µM; hit rate 0.3% among 6,700;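 active = mean percent activation in the counterscreen above 29.09%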;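 also: counterscreen on off-target GPR119 to flag nonselective hits from the GPR151 activator screen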
* = called active by the depositor; x = no result shown.

SMILES	GPR151 ag	MITF inh	FBW7 activator	TEAD-YAP inh	GPR151 confirm	GPR119 counter
COc1ccc(N2CCN(C3CCCN(C(=O)c4csc(SC)n4)C3)CC2)cc1 (stereo not drawn)	4.9*	4.8	-0.2	-1.2	0.8	9.0
CCC(=O)/C=C1/Sc2ccc(OC)cc2N1CCO	-0.6	-6.7	-0.2	-3.3	x	x
CC1=C(c2ccc(C)cc2)S(=O)(=O)N=C1Nc1ccc(Br)cc1F	8.7*	1.1	0.2	-6.1	1.6	7.7
COC(=O)c1ccccc1NC(=O)CSc1nc2ccsc2c(=O)n1CCCC(=O)NCCc1ccccc1	1.2	-9.8	0.0	-4.9	x	x
CC1CCCC(C)N1CC(O)COc1ccc(N)cc1 (stereo not drawn)	4.9*	-2.3	0.1	6.9	0.1	-4.7
NC(=O)NCC12CC3CC(CC(C3)C1)C2	1.4	-9.0	0.0	-7.4	x	x
CC1CCN(c2ccc(C(=O)N3CCOCC3)cc2[N+](=O)[O-])CC1	5.2*	-4.7	-0.1	-13.7	-1.4	-17.6
COc1ccc(-c2csc(/C(C#N)=C/Nc3cccc(F)c3)n2)cc1	-0.1	6.0	0.3	0.3	x	x
CC(=O)Nc1ccc(S(=O)(=O)Nc2nnc(-c3ccc(F)cc3)s2)cc1	6.7*	0.0	-0.1	-6.8	1.6	7.1
COc1ccc(-c2cc(C(=O)Nc3cnn(Cc4ccc(F)cc4)c3)no2)cc1OC	9.9*	-2.6	-0.2	5.5	-0.2	-4.3
C#Cc1cccc(N2C(=O)c3cc4ccccc4c(-c4ccccc4)c3C2=O)c1	5.4*	6.8	-0.1	7.4	0.6	-5.0
COc1ccc(/C=C(/C#N)S(=O)(=O)c2ccccc2)cc1Br	-1.1	22.4	0.3	5.8	x	x
O=C(O)CC1NC(=O)c2ccc(Br)cc21 (stereo not drawn)	18.0*	15.1	0.5	4.1	-0.4	-8.6
NCC(=O)c1ccc(-c2ccccc2)cc1	-1.3	-11.9	0.1	-6.0	x	x
O=C(CN(Cc1ccccc1F)S(=O)(=O)c1ccc(Cl)cc1)NCCCO	6.0*	5.0	-0.1	11.2	0.9	7.8
Cc1nccn1-c1cc(N2CCN(C(=O)C(c3ccccc3)c3ccccc3)CC2)ncn1	3.4	-7.0	0.3	-1.2	x	x
COC(=O)c1cccc(NC(=O)c2cccc(Br)c2)c1C	14.9*	-8.0	-0.1	-51.4	-0.9	-16.6
Cc1ccc(N=NNc2cccc([N+](=O)[O-])c2)cc1	5.9*	-3.8	0.1	-4.0	-0.2	-6.1
Cn1c(=NC(=O)c2ccc(N3C(=O)CCC3=O)cc2)sc2cc(Br)ccc21	-0.2	2.6	-0.1	-3.2	x	x
COC(=O)CCS(=O)(=O)c1ccc(Cl)cc1	-0.1	-6.4	0.1	1.0	x	x
COc1ccccc1NC(=O)C1=C(C)NC(SCC(=O)c2ccc(F)cc2)=C(C#N)C1c1ccco1 (stereo not drawn)	-1.2	3.4	0.7	-16.2	x	x
CSC1=NSC2=NC(=O)/C(=C\c3ccc(C)o3)C(=N)N12	-1.9	17.4	0.2	-26.2	x	x
COc1ccc(OC)c(/C=N/N=C2\NC(=O)C(C)S2)c1 (stereo not drawn)	-0.3	7.7	0.3	-7.0	x	x
CN1CCN(CCCN2c3ccccc3Sc3ccc(S(=O)(=O)N(C)C)cc32)CC1	5.4*	-5.4	-0.1	x	-0.8	-7.4
CCCCCCCC/C=C\CCCCCC(=O)O	8.7*	9.0	x	x	-0.1	6.7
Cc1ccc(CN2CCN(S(=O)(=O)c3ccc(C)cc3)CC2)cc1	0.5	-5.8	0.1	1.1	x	x
O=C(N1CCC(c2nnc(C3CC3)o2)CC1)C1(c2cccs2)CCCC1	0.5	-5.0	-0.1	-12.1	x	x
COc1ccc(N=C(C)C2=C(O)c3ccccc3C2=O)c(OC)c1	2.0	-6.2	-0.3	-16.5	x	x

Assay outcomes (PubChem)
